Experimental data as given in PubChem BioAssay (NCI).
The panel holds about 83,000 compounds, 20% with a hit somewhere; the sample as a whole holds those more often.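 48-hour exposure, single concentration, 96-well plates; percent growth endpoint where 0 means no net growth. Active: below 10.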 A number with no mark means an inactive call. Calls of active or inactive are those of the source.

Assays:
Assay in all cases: NCI-60 one-dose screen, 48 h (100 = growth as untreated, 0 = no growth, -100 = all killed)
Settings in all cases: 10 µM unless noted
T-47D breast = tested on: T-47D breast
BT-549 breast = tested on: BT-549 breast
MDA-MB-435 melanoma = tested on: MDA-MB-435 melanoma
SW-620 colon = tested on: SW-620 colon
MCF7 breast = tested on: MCF7 breast
HCT-116 colon = tested on: HCT-116 colon
HCC-2998 colon = tested on: HCC-2998 colon
KM12 colon = tested on: KM12 colon

| Structure (SMILES) | growth (T-47D breast) | growth (BT-549 breast) | growth (MDA-MB-435 melanoma) | growth (SW-620 colon) | growth (MCF7 breast) | growth (HCT-116 colon) | growth (HCC-2998 colon) | growth (KM12 colon) |
| --- | --- | --- | --- | --- | --- | --- | --- | --- |
| CCCCC(=O)Nc1ncc(Cc2ccc(Cl)cc2)s1 | 56.4% | 65% | 0.64% (active) | 37.7% | 37.4% | 53.6% | 65.8% | 38.8% |
| CCOC(=O)c1c(C)c2c(n1C)CSc1cc(C(=O)c3ccccc3)c(=O)[nH]c1-2 | 72.3% [100 µM] | 93.7% [100 µM] | 84.6% [100 µM] | 93.8% [100 µM] | 90.6% [100 µM] | 85.8% [100 µM] | 106% [100 µM] | 97.4% [100 µM] |
| Cc1cnc(C(=O)NNc2nc3sc4c(c3c(=O)n2C)C(C)CCC4)cn1 (configuration not stated) | -7.99% (active) | 25.8% | 7.05% (active) | 10.2% | -12% (active) | 3.75% (active) | 29.5% | 6.33% (active) |
| CC(=O)c1cc(O)c2ccccc2c1O | 87.1% | 91.7% | 111% | 108% | 75.2% | 95.4% | 166% | 106% |
| COc1cc2c(c(OC)c1OC)CCC(c1cccc(C(=O)Nc3cccc(Br)c3)c1)O2 (configuration not stated) | 40.6% | 80.8% | 69.6% | 79.6% | 77.8% | 55% | 103% | 81.2% |
| Cc1ccc(-c2nc(/C=C3/C(=O)Nc4ccccc43)c3ccccn23)cc1 | 80.7% | 104% | 94.3% | 64.8% | 37.2% | 66.8% | 109% | 88.4% |
| CCCCCCC1(C)NCCO1 (configuration not stated) | 108% | 103% | 109% | 106% | 99.7% | 106% | 99.2% | 106% |
| O=S(=O)(NCCNc1cc(-c2c(-c3cccc(O)c3)nc3sccn23)ccn1)c1ccc(C(F)(F)F)cc1 | -1.89% (active) | 26.6% | 10.7% | 47.3% | 16.2% | 26.6% | 70.6% | 26.7% |
| CCOC(=O)c1cc(C(=O)c2cc(OC)c(OC)c(OC)c2)n2ccc(-c3ccncc3)cc12 | 84.1% | 90.6% | 106% | 105% | 107% | 76.3% | 115% | 100% |
| N#Cc1c(-c2ccc(Cl)cc2)nc(SCC(=O)NC2=NN=C(c3ccccc3)CS2)[nH]c1=O | 41.4% | 91.3% | 29.5% | 91.6% | 47.8% | 80.6% | 89.6% | 83.8% |
| N#Cc1c(-c2ccc(Cl)cc2)nc(NN=Cc2cccc(O)c2)nc1N1CCOCC1 | 64.6% | 73.1% | 87% | 64.8% | 60.1% | 57.9% | 103% | 81% |
| Cc1nc2ncnc(Cl)c2[nH]1 | 95.7% | 105% | 105% | 103% | 91.3% | 84.3% | 98.6% | 102% |
| O=C(Nc1cccnc1Nc1ccc(F)cc1)c1cn(Cc2cccc(Oc3ccccc3)c2)nn1 | 65.4% | 69.8% | -32.4% (active) | 56.5% | 40.1% | 68.8% | 84.8% | 55.9% |
| C=CC(=O)NCc1ccc(Nc2nccc(-c3ccc(N4CCCC4)c(C#N)c3)n2)cc1 | 71% | -10.3% (active) | 10.1% | 43.9% | 14.3% | 22.2% | 71.3% | 35.2% |
| O=C(/C=C(/C=C/c1cccc2[nH]ccc12)OB(F)F)/C=C/c1cccc2[nH]ccc12 | 7.95% (active) | -19.5% (active) | -34.4% (active) | 1.96% (active) | 4.29% (active) | -84.7% (active) | -84.1% (active) | -17.3% (active) |
| COc1cc(-c2csc(NC(=O)c3cc(-n4cnc(C)c4)cc(C(F)(F)F)c3)n2)cc(OC)c1OC | 23.5% | 47.4% | 74.8% | 77.9% | 61.8% | 40.4% | 83.9% | 56.4% |
| Cc1ccc(C2=Nc3c(N)ncnc3NC(c3ccc4c(c3)OCO4)C2)cc1 (configuration not stated) | 70.5% | 61.4% | -34.5% (active) | 18.3% | 25.9% | 47% | 2.97% (active) | 35.3% |
| CCc1ccc(Oc2cn[nH]c2-c2ccc(OCCc3ccc(F)cc3)cc2O)cc1 | 34.5% | 107% | 91.6% | 94.1% | 85.3% | 71.9% | 98.5% | 84.8% |
| CCCCNc1ccc(C#N)c(OCCN(CC)CC)c1 | 104% | 98.2% | 104% | 109% | 93.8% | 104% | 108% | 112% |
| CC(=O)Nc1nc2ccc(NS(=O)(=O)c3cccc4c(N(C)C)cccc34)cc2[nH]1 | 74.3% | 61.3% | -28.6% (active) | 38.7% | 22.4% | 62.2% | 83.3% | 55.1% |
| Cc1ccc(-c2csc(NC(=O)CN3CCN(c4cc5c(cc4F)c(=O)c(C(=O)O)cn5C4CC4)CC3)n2)cc1 | 6.74% (active) | 16.2% | 14.4% | 27.4% | 6.16% (active) | 14.2% | 31.2% | 8.87% (active) |
| CC1=Nc2cnc(Nc3ccc(OCCN4CCCCC4)cc3)nc2Nc2ccccc21 | 66.4% | 78.6% | 56.3% | 62.3% | 67.6% | 64.1% | 67% | 12.8% |
| CCOC(=O)C1=NN(c2ccccc2)C(=O)/C1=C\N1C(=O)CC(=O)NC1=S | 85.9% | 101% | -22.1% (active) | 93.7% | 102% | 101% | 112% | 99.4% |
| COc1cc2oc(-c3cccc(NC(=O)c4cccc(Br)c4)c3)cc(=O)c2c(OC)c1OC | 27.7% | 50.2% | 57.4% | 65.1% | 54.8% | 40.2% | 57.8% | 40.4% |
| Cc1nc2c(=O)[nH]c(SCC(=O)Nc3cccc(F)c3)nc2[nH]c1=O | 97.1% | 104% | 103% | 101% | 92.7% | 103% | 104% | 105% |
| O=C1CC(N2C(=O)/C(=C/C(Cl)=C\c3ccc([N+](=O)[O-])cc3)SC2=S)C(=O)N1c1ccc(Cl)cc1 (configuration not stated) | 36.3% | -1.71% (active) | 3.02% (active) | 3.41% (active) | 18.1% | 8.7% (active) | -22.9% (active) | 12.4% |
| C#Cc1ccc(NC(=O)c2ccc(/C=C/C(=O)c3nccn3C)cc2)cc1 | 0.0135% (active) | -78.5% (active) | -44.7% (active) | -73.3% (active) | -45.4% (active) | -62.6% (active) | -89.2% (active) | -64.1% (active) |
| C[C@]12CC[C@@H]3c4ccc(O)c([N+](=O)[O-])c4CC[C@H]3[C@@H]1CCC2=O | 115% | 78.3% | 95.4% | 100% | 112% | 105% | 94.1% | 91.1% |
| O=C1/C(=C/c2ccc(Cl)cc2)COc2ccc(O)cc21 | 83.5% | 80.5% | 64.7% | 2.28% (active) | 5.46% (active) | 4.5% (active) | 83.8% | 20.3% |
